The values below come from PubChem BioAssay AID1851 (National Center for Advancing Translational Sciences (NCATS), 2009).

Out of some 16,000 compounds screened, about 2,600 (16%) were called active. Not shown: some 20% with an inconclusive outcome. The call rests on the fitted dose curve; in most records, active means well fitted curve in the direction sought with a large enough effect; inconclusive means small, poorly fitted or top-dose-only effect, or effect the other way; inactive means no such curve, though single readings can be large or run the other way. A selection follows. Peptide text beside a SMILES is read from it. * marks the point of attachment. PhAc = O=C(Cc1ccccc1)*; OBn = c1ccc(CO*)cc1
On the % scale 0 is the no-effect control and ±100 the full control effect.

Sequence of Cytochrome P450 2D6 (Homo sapiens) (P10635 whole entry, looked up): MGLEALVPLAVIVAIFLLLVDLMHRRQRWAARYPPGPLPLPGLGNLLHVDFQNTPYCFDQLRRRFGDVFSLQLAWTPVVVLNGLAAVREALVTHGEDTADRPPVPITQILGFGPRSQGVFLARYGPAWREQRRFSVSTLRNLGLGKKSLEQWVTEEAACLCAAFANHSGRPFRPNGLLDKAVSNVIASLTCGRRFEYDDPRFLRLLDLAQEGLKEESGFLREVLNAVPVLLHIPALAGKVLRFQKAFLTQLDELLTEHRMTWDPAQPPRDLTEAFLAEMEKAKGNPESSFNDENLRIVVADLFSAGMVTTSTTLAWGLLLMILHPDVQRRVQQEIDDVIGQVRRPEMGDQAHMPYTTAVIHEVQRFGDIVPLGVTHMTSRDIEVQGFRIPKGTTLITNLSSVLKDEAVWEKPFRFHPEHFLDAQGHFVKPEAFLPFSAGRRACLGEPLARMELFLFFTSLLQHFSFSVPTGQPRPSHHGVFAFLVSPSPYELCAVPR

The test has as its target Cytochrome P450 2D6 (Homo sapiens) (UniProt P10635). The test can be described thus: Cytochrome panel assay with activity outcomes. Particulars: recombinant CYP, pro-luciferin dealkylation, luminescence, p450-cyp2d6; series mostly up to 57.1 µM; activity, negative = inhibition: at the top concentration.
Consider `Cc1cnc(CNc2nc(-c3ccc(C(=O)N(C)C)cc3)nc3ccccc23)cn1`, for which the “activity, negative = inhibition” value is -18.2% (inactive).
Turning to `CCC(Sc1nc2n[nH]c(C)c2c(=N)n1-c1cccc(Cl)c1)C(=O)NCCOC` (configuration not stated), the “activity, negative = inhibition” value is -29.6% (inactive).
As to `CC(C)Oc1ccc2c(=O)c3cc(C(=O)O)ccc3oc2c1`, the “activity, negative = inhibition” value was 0.758% (inactive).
Still for that read-out and setting: with `CCN(CC)S(=O)(=O)N1CCC(C(=O)NCc2ccc(C)cc2)CC1` the figure was -6.16% (inactive).
On the same count and under the same terms, with `COC(=O)[C@@H]1O[C@@H](SCCN)[C@@H](O)[C@H](O)[C@H]1O` the figure was -0.405% [at 11.4 µM] (inactive).
The same measure, in the same setting: with `COC(=O)[C@@H]1CC[C@H](C)[C@@H](c2ccc(C)cc2)N1C(=O)c1ccc(/C=N\OC[C@@H]2O[C@H](c3ccccc3)C=C[C@@H]2Oc2ccc(OC)cc2)cc1` the figure was 3.42% [at 11.4 µM] (inactive).
Consider `NCCCCCCCCCCNS(=O)(=O)c1cccc2c(Cl)cccc12`, for which the AC50 was 1.26 µM (active).
Consider `CCCCCCCCn1cc(C(C)=O)c(=O)[nH]c1=O`, for which the “activity, negative = inhibition” value is -17.1% (inactive).
Turning to `CC(C)Oc1cccc(C(=O)NC(=S)N2CCN(c3ccc(C(F)(F)F)cc3[N+](=O)[O-])CC2)c1`, the “activity, negative = inhibition” value is -16.2% (inactive).
On the same count and under the same terms, to `CSc1nc(Oc2ccc(F)cc2)c2ccccc2n1` belongs -4.49% (inactive).
Still for that read-out and setting: to `COc1ccc2sc3ccccc3c(=O)c2c1OC` belongs -15.6% (inactive); to `Cc1cccc(/C(N)=N/OC(=O)CCCN2C(=O)c3ccccc3C2=O)c1`, -6.05% (inactive); to `CN1CCN(c2ncc3nc(-c4ccccc4)c(=O)n(Cc4ccc(F)cc4)c3n2)CC1`, -0.95% (inactive).
The same measure, in the same setting: to `CSc1n[nH]c(-c2sccc2OCc2ccc(C)cc2)n1` belongs -27.3% (inactive); to `COC(=O)[C@@]1(Cc2ccc(OC)cc2)[C@H]2c3cc(C(=O)N4CCCC4)n(CCc4c[nH]c5cc(F)ccc45)c3C[C@H]2CN1C(=O)c1ccccc1`, 0.678% (inactive).
Regarding `c1ccc(-c2nccc(-c3ccc(-n4cnc5ccccc54)cc3)n2)nc1`, the “activity, negative = inhibition” value was -20.9% (inactive).
Turning to `c1ccc(-c2nc(CSc3n[nH]c(-c4cccs4)n3)cs2)cc1`, the AC50 is 1.12 µM (active).
Regarding `C[C@@H](C(=O)O)[C@@H]1C[C@@]1(C)[C@@H](NC(=O)OCc1ccccc1)c1ccccc1`, the “activity, negative = inhibition” value was -0.73% (inactive).
On the same count and under the same terms, to `CC1=CC=CN2CC(O)CN=C12` (configuration not stated) belongs -7.33% (inactive); to `Cc1ccc(-n2c(SCc3ccc([N+](=O)[O-])cc3)nc3ccccc3c2=O)cc1`, 11.1% (inactive); to `CCOc1ccccc1NC(=O)C(=O)NCC1CCCN1CC` (configuration not stated), -13.6% (inactive).
On the same count and under the same terms, with `Nc1n[nH]c2ccccc12` the figure was -3.15% [at 11.4 µM] (inactive).
In the case of `CCOC(=O)N/N=C1/C[C@@H](O)[C@@H](O)[C@@H]2[C@@H]3C(=O)N(Cc4ccc5c(c4)OCO5)C(=O)[C@H]3CC[C@H]12`, the activity, negative = inhibition was -9.22% [at 11.4 µM] (inactive).
As for `O=C(OCC#CCSc1nnc(-c2cccc3ccccc23)o1)c1ccco1`, the “activity, negative = inhibition” value was -3.61% (inactive).
As for `CCOC(=O)c1c(NC(=O)Cn2cc([N+](=O)[O-])cn2)sc2c1CCC2`, the “activity, negative = inhibition” value was -8.46% (inactive).
On the same count and under the same terms, to `COc1ccc(Oc2ncc3nc(CCc4ccccc4)c(=O)n(CCC#N)c3n2)cc1` belongs -6.14% (inactive); to `CCOC(=O)c1c(C)nc2sc3c(=O)n(-c4ccc(C(C)=O)cc4)nnc3c2c1-c1ccc(Cl)cc1`, 0.783% (inactive); to `C=CCN1C(=NC(=O)CC)SC2CS(=O)(=O)CC21` (configuration not stated), -2.84% (inactive).
The same measure, in the same setting: with `Nc1ncnc2c1ncn2CCCCC(=O)O` the figure was -3.98% [at 11.4 µM] (inactive); with `O=C(OCn1nnc2ccccc2c1=O)c1cccnc1`, 13.3% (inactive).
Consider `COc1cc2c(cc1OC)/C(=C/C(=O)N1CCOCC1)NC(C)(C)C2`, for which the AC50 was 2.82 µM (active).
Take `COc1cccc(-c2cc3nc(-c4ccccc4)cc(N4CCC5(CC4)OCCO5)n3n2)c1`: the AC50 entry is “inactive”.
Take `CSc1nc(C2CC2)cc(-c2cccs2)c1C#N`: the “activity, negative = inhibition” value was -8.47% (inactive).
For the compound `CCOc1ccc(NC(=S)NC(=O)/C=C/c2ccc(OC)c(OC)c2)c([N+](=O)[O-])c1`, the “activity, negative = inhibition” value is 11.2% (inactive).
As to `C[N+]1(CCCC[N+]2(C)CCCCCCC2)CCCCCCC1`, the activity, negative = inhibition is -7.84% [at 11.4 µM] (inactive).
For `OC(COCC1COc2ccccc2O1)CN1CCN(c2ccccc2F)CC1` (configuration not stated), the AC50 was 2.24 µM (active).
With `COc1ccc(CNc2ncncc2-c2cccnc2)c(OC)c1`, the AC50 was 15.8 µM (active).
Take `COc1ccc(/C=C2\OC(=O)c3c(OC)cccc32)cc1OC`: the “activity, negative = inhibition” value is -3.99% (inactive).
For the compound `CCOc1ccc(N(C(C)C(=O)N/N=C(\C)c2cccc(NC(=O)c3ccccc3)c2)S(C)(=O)=O)cc1` (configuration not stated), the “activity, negative = inhibition” value is -2.54% (inactive).
For `O=C(NCCc1ccc(Cl)cc1)Nc1cccc(Cl)c1`, the AC50 is 0.891 µM (active).
Consider `COC(=O)c1sccc1NC(=O)CSc1ccccc1NS(=O)(=O)c1ccc(Cl)cc1`, for which the “activity, negative = inhibition” value was -0.426% (inactive).
On the same count and under the same terms, with `COc1cccc(Cn2c(=O)c(CCc3ccccc3)nc3cncnc32)c1` the figure was -6.45% (inactive); with `CC1(C)C2([N+](=O)[O-])CN3CC1([N+](=O)[O-])CN(C2)C3c1ccccc1` (configuration not stated), 15.6% (inactive).
Still for that read-out and setting: with `COc1cnc(-c2ccccn2)nc1Oc1ccc(Cl)c2ccccc12` the figure was -13.3% (inactive).
The same measure, in the same setting: with `Cc1ccc(S(=O)(=O)N[C@H](CN)C(=O)O)cc1` the figure was 3.02% [at 11.4 µM] (inactive).
For `CCOC(=O)CNc1c(-c2ccccc2)nc2ccc(Cl)cn12`, the concentration at half-maximal activity (AC50) was 7.94 µM (active).
On to `O=C(CNC(=O)Cc1ccccc1)NCC(=O)OCc1ccccc1` (PhAc-Gly-Gly-OBn), for which the “activity, negative = inhibition” value was -13.3% (inactive).
Turning to `COCCNc1nc(-c2cccc(OC)c2)nc2ccccc12`, the AC50 is 20 µM (active).
Consider `CC1=Nc2ccccc2/C1=C\c1nc(-c2ccc(C(F)(F)F)cc2)oc1O`, for which the “activity, negative = inhibition” value is -8.17% (inactive).
Still for that read-out and setting: with `Cc1noc(C)c1C(=O)N1CCC[C@@]2(CCN(Cc3nccs3)C2)C1` the figure was -11% (inactive); with `COc1ccc(C(C(=O)NC2CCCCC2)N(C(=O)Cc2c[nH]c3ccccc23)c2ccc(NC(C)=O)cc2)cc1OC` (configuration not stated), -30.5% (inactive).
For the compound `CCc1ccc2[nH]c(O)c(N=Nc3nc(-c4ccccc4)cs3)c2c1`, the “activity, negative = inhibition” value was -11.2% (inactive).
Still for that read-out and setting: with `Cc1ccc(C)c(-n2c(Cc3cc(=O)[nH]c(=O)[nH]3)nnc2SCC(=O)NCC2CCCO2)c1` (configuration not stated) the figure was 5.39% (inactive); with `OC[C@@H]1O[C@H](O)[C@@H](Cl)[C@H](O)[C@@H]1O`, 5.2% (inactive).
In the case of `Cc1c(C(=O)Nc2cccc(C(F)(F)F)c2)oc2ccc(S(=O)(=O)N3CCOCC3)cc12`, the “activity, negative = inhibition” value is -8.55% (inactive).
With `COc1ccccc1CN1CC[C@@]2(CCCN(C(C)=O)C2)C1`, the concentration at half-maximal activity (AC50) was 3.16 µM (active).
Consider `COc1ccccc1CNc1nc(-c2ccc3c(c2)OCO3)nc2ccccc12`, for which the AC50 is 10 µM (active).
Turning to `CCC(=O)NCCNC(=O)c1c(SC)nsc1SC`, the “activity, negative = inhibition” value was -20.3% (inactive).
On the same count and under the same terms, to `NCCc1nc(-c2nc(C(=O)O)cs2)cs1` belongs 16.3% [at 11.4 µM] (inactive); to `O=C(SCc1cccc2ccccc12)c1ccc(Cl)cc1`, -11.2% [at 11.4 µM] (inactive); to `CO[C@@H]1COC(=O)[C@H]2CCCN2C(=O)[C@@H](C)COC(=O)C/C=C\[C@H]1C`, -1.92% [at 11.4 µM] (inactive).
Take `CC1CC(C)CN(C(=O)CNS(=O)(=O)c2ccc(Br)s2)C1` (configuration not stated): the AC50 is 3.16 µM (active).
Consider `CC(CC(=O)Nc1ccc(Cl)c([N+](=O)[O-])c1)c1ccccc1` (configuration not stated), for which the AC50 is 0.447 µM (active).
Regarding `Cc1ccc(CN2CC34C=CC(O3)C(C(=O)NCc3ccc5c(c3)OCO5)C4C2=O)cc1` (configuration not stated), the AC50 is 14.1 µM (active).
Take `Clc1ccc2oc(-c3cccnc3)nc2c1`: the “activity, negative = inhibition” value was 6.45% (inactive).
As for `CCOC(=O)COc1c(OC)cc(Cl)cc1C1Nc2ccccc2C(=O)N1c1ccc(F)cc1` (configuration not stated), the “activity, negative = inhibition” value is -14.9% (inactive).
On the same count and under the same terms, with `NCCSC[C@H](N)C(=O)O` the figure was -2.62% [at 11.4 µM] (inactive); with `COc1ccc(C(=O)/C=C(/C)N(C)C)cc1`, 0.83% (inactive).
Still for that read-out and setting: to `CC(=O)NC1C(OCCOc2ccc(Cl)cc2Cl)OC(COC(C)=O)C(OC(C)=O)C1OC(C)=O` (configuration not stated) belongs -17.3% (inactive).
Consider `COc1ccc(Nc2ncnc3sc(-c4ccccc4)cc23)cc1`, for which the half-maximal activity concentration (AC50) is 28.2 µM (active).
Take `O=c1c(-c2cccs2)nc2cncnc2n1C1CC1`: the “activity, negative = inhibition” value was -6.01% (inactive).
For `Cn1c(SC2CCCCC2=O)nnc1-c1ccncc1` (configuration not stated), the “activity, negative = inhibition” value is 0.704% (inactive).
Still for that read-out and setting: to `Nc1cc(S(=O)(=O)O)cc2ccc(S(=O)(=O)O)cc12` belongs -8.48% [at 11.4 µM] (inactive).
The same measure, in the same setting: to `Cc1ccc(-c2cc(-c3nnc(SCC(=O)NC(C)C(C)C)n3N)c3ccccc3n2)cc1` (configuration not stated) belongs -4.49% (inactive); to `COc1ccc(-c2nc3cnc(N4CCNCC4)nc3n(C3CC3)c2=O)cc1`, 1.04% (inactive).
With `N=C(N)SCCc1ccncc1`, the activity, negative = inhibition was -9.64% [at 11.4 µM] (inactive).
In the case of `O=c1cnc2cnc(Oc3ccccc3)nc2n1Cc1ccc(F)cc1`, the “activity, negative = inhibition” value is -20.8% (inactive).
Take `Fc1ccc(-c2cnc(-c3cccs3)o2)cc1`: the AC50 – broadly, the concentration giving half of the maximal activity seen – was 28.2 µM (active).
As for `C=CCC(C(=O)OC)(C(=O)OC)c1ccc([N+](=O)[O-])cn1`, the “activity, negative = inhibition” value was -11.8% (inactive).
Consider `COc1ccc(C(=O)/C=C2/c3ccccc3CC(C)(C)N2C)cc1`, for which the concentration at half-maximal activity (AC50) is 0.282 µM (active).
In the case of `CC[C@H](Cc1c(I)cc(I)c(N)c1I)C(=O)O`, the activity, negative = inhibition was -4.01% [at 25.6 µM] (inactive).
Still for that read-out and setting: to `Cn1cccc1C(=O)N1CCC2(CCCN(c3cccc(-c4ccccc4)c3)C2)CC1` belongs -7.33% (inactive); to `C[C@@]12C=CC(=O)C=C1CC[C@@H]1[C@@H]2[C@H](O)C[C@]2(C)[C@@H]1CC[C@]2(O)C(=O)CO`, -2.91% [at 25.6 µM] (inactive); to `Cn1cccc1C(=O)N1CCC[C@@]2(CCN(c3ccccn3)C2)C1`, -19.6% (inactive).
For `O=C1CCc2cc(OCCCCc3nnnn3C3CCCCC3)ccc2N1`, the “activity, negative = inhibition” value was 4.92% (inactive).
On the same count and under the same terms, to `CCC(CC)C(=O)NCCN1CCN(C(=O)C(CC)CC)CC1` belongs -20.9% (inactive); to `Nc1ncnc2c1ncn2[C@H]1O[C@@H](C(=O)O)[C@@H](O)[C@H]1O`, 2.66% [at 11.4 µM] (inactive).
For `Oc1cc(CN2COc3ccccc32)c(O)cc1CNC1CCCCC1`, the activity, negative = inhibition was -11.4% [at 11.4 µM] (inactive).
The same measure, in the same setting: with `CCOC(=O)C1C(=O)C=C(c2ccc(C)cc2)CC1c1ccco1` (configuration not stated) the figure was -21.1% (inactive).
Same read-out and setting: to `CCOC(=O)c1c(NC(=O)CCCN2CCOCC2)sc2c1CC(C)(C)OC2` belongs -11.4% (inactive); to `CC(C)=C1C(=O)C(c2ccccc2)=C2CN3C(=O)N(CCc4ccccc4)C(=O)[C@]3(Cc3ccccc3)[C@H]21`, 1.45% (inactive); to `c1ccc(CCc2nc(-c3ccccc3)no2)cc1`, -18.9% (inactive).
